Bioassay records: PubChem BioAssay, The Scripps Research Institute Molecular Screening Center
This is a sample that favours compounds with a hit; in the whole collection about 2.3% have one here.
M1 PAM – positive allosteric modulators of human M1 muscarinic receptor; P11229; CHO-K1 hM1, Fluo-8 calcium fluorescence, ACh EC20; 0% = ACh EC20, 100% = maximal ACh; activation, % at 3 µM; 0.088% of 360,000 active; in the data active = activation above about 19%, passing the limit was not always enough
Target sequence (P11229 whole entry, looked up): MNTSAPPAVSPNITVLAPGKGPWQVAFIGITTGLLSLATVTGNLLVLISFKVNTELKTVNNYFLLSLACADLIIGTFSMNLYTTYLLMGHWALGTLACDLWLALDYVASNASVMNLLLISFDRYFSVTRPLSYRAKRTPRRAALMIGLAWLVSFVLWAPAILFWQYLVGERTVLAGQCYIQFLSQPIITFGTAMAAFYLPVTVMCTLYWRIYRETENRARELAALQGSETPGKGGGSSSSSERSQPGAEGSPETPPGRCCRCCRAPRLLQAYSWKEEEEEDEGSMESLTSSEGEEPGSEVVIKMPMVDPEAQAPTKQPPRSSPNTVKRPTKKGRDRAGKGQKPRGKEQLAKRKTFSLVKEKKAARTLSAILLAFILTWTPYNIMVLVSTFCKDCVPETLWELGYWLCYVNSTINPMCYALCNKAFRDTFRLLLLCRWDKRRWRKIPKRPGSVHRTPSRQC
CHRM1 agonist – activates human CHRM1 receptor; 0.33% of 360,000 active; CHO-K1 hM1, Fluo-8 calcium fluorescence, agonist mode; 0% DMSO, 100% acetylcholine EC100; P11229; activation, % at 3 µM;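 active = activation above the run's mean compound activation plus 3 SD, cut at about 16% in these data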;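 also: peak over basal fluorescence ratio within a 140 s kinetic read after compound addition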
CHO-K1 Ca antag – M1 antagonist counterscreen hit in parental CHO-K1 cells; ATP-induced calcium, Fluo-8 fluorescence; inhibition, % at 3 µM; 0.6% of 360,000 active; AID 602250;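 active = inhibition above a per-plate cutoff, the plate's mean sample inhibition plus 3 SD, cut at about 24% in these data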
CHO-K1 Ca PAM – M1 PAM counterscreen hit in parental CHO-K1 cells. ATP EC20, Fluo-8 calcium fluorescence; 0% at ATP EC20, 100% at ATP max. AID 602247. activation, % at 3 µM. 0.02% of 360,000 active;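 active = activation above the run cutoff, the mean activation of all test compounds plus 3 SD, cut at about 40% in these data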;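 also: peak over basal fluorescence ratio in a 140 s read after ATP addition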
CHRM1 antagonist – antagonists of human M1 muscarinic receptor; CHO-K1 hM1, Fluo-8 calcium fluorescence, ACh EC80 antagonist; inhibition, % at 3 µM; 1.3% of 360,000 active;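 active = percent inhibition above its own plate's cutoff, namely the mean of that plate's compound wells plus 3 SD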;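 also: peak over basal fluorescence ratio during 140 s after agonist addition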
CHO-K1 Ca ag – M1 agonist counterscreen hit in parental CHO-K1 cells; activation, % at 3 µM; AID 602248; Fluo-8 calcium fluorescence; scaled to maximal ATP response, vehicle zero; 0.48% of 360,000 active; in the data active = activation above about 15%;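 also: untransfected CHO-K1 host cells lacking M1 receptor as counterscreen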
Hits are given with their value; i = inactive; nt = not tested or not shown.

SMILES	M1 PAM	CHRM1 agonist	CHO-K1 Ca antag	CHO-K1 Ca PAM	CHRM1 antagonist	CHO-K1 Ca ag
Cc1c2cnccc2c(C)c2c1oc1ccccc12	i	i	i	i	i	i
Cn1c(=O)c2c(nc(SCC(=O)N3CCc4ccccc4C3)n2C)n(C)c1=O	i	16	i	i	i	i
NC(=O)c1sc2nc3c(cc2c1N)CCCCCC3	i	i	i	i	i	i
c1ccc(-n2cc(CN3CCCC3)c(-c3ccc4c(c3)OCO4)n2)cc1	i	i	i	i	i	20
CC1(C(=O)Nc2ccc3c(c2)OCCO3)CCC(=O)N1CC(F)(F)F (stereo not given)	i	i	i	i	i	i
Cc1cccc2cc3c(N)c(C(=O)Nc4ccc(N5CCOCC5)cc4)sc3nc12	i	i	i	i	i	i
CCS(=O)(=O)c1nc(S(=O)(=O)c2ccc(C)cc2)c(N2CCCCCC2)s1	i	i	i	i	i	i
COC(=O)c1[nH]c2cccc(OC)c2c1NC(=O)CN(C)CC1OCCO1	i	i	23.7	i	i	i
O=C(c1cc(Cl)cc(Cl)c1)N1CCC2CC1c1cc(N3CCCCC3)ccc12 (stereo not given)	i	i	i	i	70	i
CCOc1ccc(CCN2C(=O)C(=O)N([C@@H](Cc3ccccc3)CN3CCC[C@H]3CN3C(=O)C(=O)NC[C@@H]3CC(C)C)C[C@@H]2Cc2ccc(O)cc2)cc1	nt	nt	i	i	nt	i
Cn1nc(C(=O)Nc2ccc3c(c2)OCO3)c2ccccc2c1=O	27	i	i	i	i	i
O=C(NC(N1CCOCC1)C(Cl)(Cl)Cl)c1ccc(F)cc1 (stereo not given)	i	i	i	i	i	18
O=C(CNC(=O)C1CCCCC1)Nc1ccccc1Cl	i	i	i	i	i	i
C(=N\N1CCN(C(c2ccccc2)c2ccccc2)CC1)/c1ccc2c(c1)OCO2	i	i	24	i	i	i
COCCSc1ccccc1C(=O)Nc1ccc(S(=O)(=O)N2CCOCC2)cc1	i	i	i	i	i	i
O=C(c1cnc(Cl)c(Cl)c1)N1CCN(S(=O)(=O)c2cccs2)CC1	i	i	i	i	i	i
CC(NCC(=O)Nc1ccccc1C(=O)NC1CC1)c1ccc(S(C)(=O)=O)cc1 (stereo not given)	i	i	i	i	i	i
O=C(Nc1cccc(F)c1)C1CCN(c2nnnn2-c2ccccc2)CC1	i	i	28	i	i	i
CC(=O)Nc1ccc(NC(=O)C(C)Oc2ccccc2F)cc1 (stereo not given)	i	i	23.9	i	i	i
CCOC(=O)C1CCCN(C(=O)C(C)Oc2ccc(Cl)cc2Cl)C1 (stereo not given)	i	21.2	i	i	i	i
CCCOC(=O)C1=C(C)NC2=C(C(=O)CCC2)C1c1ccc(N(C)C)cc1 (stereo not given)	i	i	i	i	25.9	i
COc1ccc(OC)c(-c2nnc3n2N=C(c2ccc(OC(F)F)c(OCC4CC4)c2)CS3)c1	i	i	i	i	40	i
O=C(NCCN1CCOCC1)c1ccc(Cl)c(S(=O)(=O)N2CCCCC2)c1	i	i	i	i	49	i
COc1c(C)cc(C(=O)C2CCCN(Cc3cccc4nccnc34)C2)cc1C (stereo not given)	i	i	i	i	42	i
CCN(CC(=O)Nc1ccc2c(c1)OCCO2)C(=O)/C=C/c1cc(Br)ccc1OC	i	i	i	i	i	i
SMILES	M1 PAM	CHRM1 agonist	CHO-K1 Ca antag	CHO-K1 Ca PAM	CHRM1 antagonist	CHO-K1 Ca ag
CC(=O)c1ccc(OCCCC(=O)NCc2nnc3ccccn23)cc1	i	i	i	i	i	i
O=C(CN1CCCC1)N1c2ccccc2C=Cc2ccccc21	i	i	i	i	90	i
CC1CCCN(S(=O)(=O)c2ccc3c(c2)c(=O)nc2ccccn23)C1 (stereo not given)	i	i	i	i	i	i
O=C(COc1cc(Cl)ccc1Cl)Nc1nnc(C2CC2)s1	i	i	i	i	i	i
Cc1ccccc1N(CC(=O)N/N=C/c1ccc(Cl)cc1)C(=O)c1ccccc1	i	i	25.7	i	i	i
COc1cc(C)ccc1OCc1cc(C(=O)N(Cc2c(C)nn(C)c2C)C2CC2)no1	i	i	i	i	i	18.3
Cc1c(NC(=S)NC(=O)c2ccccc2Cl)c(=O)n(-c2ccccc2)n1C	29	i	i	i	i	i
CCC(C)NC(=S)NNC(=O)c1ccncc1 (stereo not given)	i	i	27	i	i	i
COc1ccc(CNc2ccc(Br)cc2)cc1	i	i	i	i	i	i
O=S(=O)(c1ccc(F)c(F)c1F)N1CCN(c2ncnc3sccc23)CC1	i	i	i	i	i	i
COc1ccc(CCNC(=O)CCC(=O)NC2CCCC(C)C2C)cc1OC (stereo not given)	i	i	29.2	i	i	i
CCN(CC)CCNC(=O)c1ccc(NC(=O)c2ccc(S(=O)(=O)N3CCCC3)cc2)cc1	i	i	i	i	i	i
NC(=O)c1ccsc1NC(=O)COC(=O)c1cnccn1	i	i	i	i	i	i
COc1ccc(-n2cc(-c3ccccc3)c3c(NCCCN4CCOCC4)ncnc32)cc1	i	i	i	i	i	i
NCCCCCc1nnc(SCc2ccc(Cl)cc2Cl)o1	i	i	i	i	32.8	i
CCNC(=O)c1ccc(C23CC4CC(CC(C4)C2)C3)o1	i	i	i	i	i	15
CC(C)c1ccc(C(=O)NNC(=O)c2ccncc2)cc1	i	i	i	i	i	i
COC(=O)c1ccc(CNC(=O)COC(=O)/C=C/c2cccc(OC)c2)cc1	i	i	i	i	i	i
COc1ccc(C2=NOC(Cn3nc(C(=O)NCc4ccco4)cc3-c3ccccc3)C2)cc1 (stereo not given)	i	i	i	i	33.2	i
O=Cc1ccc(-c2ccccc2C(=O)O)o1	i	i	29	i	i	i
O=C(NNC(=O)c1ccc(-n2cncn2)c([N+](=O)[O-])c1)c1cccc(Cl)c1	i	i	47.5	i	i	i
C/C(=N/OC(=O)c1c(-c2ccccc2Cl)noc1C)c1cnccn1	i	i	i	i	74	i
CC[C@H]1C(=O)[C@@H](Cc2ccccc2)[C@@H]2CCN3C(=O)CCC[C@H]1[C@H]23	i	i	i	i	i	i
CCn1cc(/C=N/NS(=O)(=O)c2ccc(OC)cc2)c(C)n1	i	20.7	i	i	i	i
Cn1c(=O)c(C#N)c(-c2ccc(F)cc2)c2cc(C(=O)c3cc(Cl)cc(Cl)c3O)cnc21	i	i	i	i	31	i
CCN(CC)c1ccc(C2C(C(=O)OCCOC)=C(C)NC3=C2C(=O)CCC3)cc1 (stereo not given)	i	i	i	i	i	i
CCOC(=O)[C@]12CCC=C1N(Cc1ccc3c(c1)OCO3)C(=O)[C@H](CC(=O)N1CCC(c3ccccc3)CC1)C2	nt	nt	i	i	nt	i
